Shown are actives, neighbours in structure and some others; about 18% of the full set was active somewhere.
TDP1 inh – blocks human tyrosyl-DNA phosphodiesterase 1; Q9NUW8; recombinant TDP1, AlphaScreen DNA substrate cleavage; Potency, µM (top dose mostly 130 µM), usual class: inhibitors; hit rate 0.28% among 350,000; note: nearly all actives have a fitted effect of over 40% in size
Target sequence (Q9NUW8 whole entry, looked up): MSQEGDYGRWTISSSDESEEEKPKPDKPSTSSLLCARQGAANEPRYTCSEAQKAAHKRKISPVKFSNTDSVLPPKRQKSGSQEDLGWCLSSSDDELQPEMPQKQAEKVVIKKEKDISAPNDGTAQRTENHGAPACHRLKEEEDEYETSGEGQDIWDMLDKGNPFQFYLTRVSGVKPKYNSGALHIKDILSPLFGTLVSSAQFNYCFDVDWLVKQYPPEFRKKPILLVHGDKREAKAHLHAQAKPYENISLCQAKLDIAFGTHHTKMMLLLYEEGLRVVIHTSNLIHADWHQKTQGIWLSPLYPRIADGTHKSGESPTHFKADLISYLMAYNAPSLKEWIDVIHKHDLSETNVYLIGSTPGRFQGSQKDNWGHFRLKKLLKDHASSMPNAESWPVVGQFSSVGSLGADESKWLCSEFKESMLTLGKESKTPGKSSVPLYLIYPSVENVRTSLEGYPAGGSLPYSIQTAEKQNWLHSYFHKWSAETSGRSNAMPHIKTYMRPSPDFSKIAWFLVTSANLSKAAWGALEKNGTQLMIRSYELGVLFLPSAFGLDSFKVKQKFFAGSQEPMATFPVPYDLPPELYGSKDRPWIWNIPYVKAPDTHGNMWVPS
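Enzyme-compound mixtures sat 15 min at room temperature, followed by a 5 min reaction with 15 nM final substrate and 10 min with AlphaScreen beads. Recombinant human Tdp1 was used at 1 nM final.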
DT40 TDP1 CPT – growth inhibition of DT40 Tdp1-/-;hTDP1 cells with camptothecin (screen for TDP1 inhibitors) | Potency, µM (series often up to 46.2 µM), most hits filed as inhibitors | hit rate 12% among 420,000 | chicken DT40 Tdp1-/-;hTDP1 cells + 20 nM CPT, ATP luminescence, 48 h; note: nearly all actives have a fitted effect of over 55% in size
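Chicken DT40 Tdp1-/- cells stably complemented with human TDP1 were seeded at 400 cells/well in medium containing 20 nM camptothecin, exposed to pin-transferred compounds, and grown at 37 °C for at least 48 hr. Viability was read as ATP luminescence.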
HepG2 viability – counter-screen for TGF-b inhibitors: cytotoxicity in HepG2 cells. HepG2 CAGA-GFP viability, ATP luminescence, 18 h. Potency, µM (series often up to 46.1 µM), hits mostly cytotoxic. hit rate 0.76% among 410,000. AID 588856
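HepG2 CAGA-GFP cells (1000/well, DMEM with 1% FBS) received compound, then TGF-beta at 500 pg/mL final, and were incubated 18 hours at 37 degrees C. Viability was read by CellTiter-Glo luminescence. Media-only wells were set as complete cell-killing and DMSO as no toxicity.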
TGFb inhibitor – blocks TGF-b signaling. HepG2 CAGA-GFP TGF-b/SMAD3 reporter, GFP fluorescence, 18 h; TGF-beta stimulated, 500 pg/mL final. Potency, µM (series often up to 46.1 µM), hits mostly inhibitors. hit rate 1.2% among 410,000. AID 588855; note: nearly all actives have a fitted effect of over 65% in size
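Per well, imaged GFP fluorescence of HEPG2 CAGA-GFP cells gives the signal; cells get compound, then TGF-beta (500 pg/mL final), 18 h at 37 degrees C; %Activity versus -TGF-beta and +DMSO controls.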
TDP1 cell noCPT – qHTS for Inhibitors of human tyrosyl-DNA phosphodiesterase 1 (TDP1): qHTS in cells in absence of CPT; Potency, µM (doses to about 46.2 µM), hits mostly inhibitors; hit rate 15% among 420,000; AID 686978, 2013; DT40 Tdp1-/- hTDP1 cells, no CPT, ATP luminescence, 48 h; note: nearly all actives have a fitted effect of over 55% in size
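Compound effects on proliferation are scored in DT40 Tdp1-/-;hTDP1 cells in the absence of CPT. ATP levels (CellTiter-Glo luminescence) are recorded after a ≥48 hr, 37 °C incubation.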
IL-1B inflam inh – inhibitors of inflammasome signaling (IL-1 beta secretion); THP-1 LPS/ATP IL-1B secretion, AlphaLISA, 16 h; hits give low values; activity change, % at 57.5 µM; hit rate 4.7% among 360,000; in the data active = activity change below about -50%; inconclusive = mostly about -30% to -49%
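Secreted IL-1B measured by AlphaLISA bead assay after 16 h compound exposure of THP-1 cells; compounds (final up to 57.5 uM) added 1 h before LPS (250 ng/mL) and ATP (1.25 mM) stimulation; lower signal means less secretion.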
Hits are given with their value; 0 = inactive; ? = inconclusive; - = no result given; [ ] = dose if it differs, or a comment. Unless noted, calls come from the whole dose curve; as a rule, active = well fitted curve in the direction sought with a large enough effect; inconclusive = small, poorly fitted or top-dose-only effect, or another doubt; inactive = no such curve, though single readings can be large; an effect the other way counts as inactive or inconclusive.

SMILES	TDP1 inh	DT40 TDP1 CPT	HepG2 viability	TGFb inhibitor	TDP1 cell noCPT	IL-1B inflam inh
CCOC(=O)C1CCCN(S(=O)(=O)c2ccc3[nH]c(=O)oc3c2)C1 (configuration not stated)	0	0	0	?	?	-
CCN(CC)c1cc(C)c2cc(NC(=O)c3ccc(Br)o3)ccc2n1	0	?	0	0	?	-65.8
CCOC(=O)c1c(-c2ccccc2)nc2c(C)cccn12	0	15µM	0	0	16µM	0
Cc1cc2cccc(C)c2nc1SCC(=O)NCC1CCCO1 (configuration not stated)	0	0	0	?	0	0
COc1ccc(S(=O)(=O)N(C)C[C@H]2Oc3c(cccc3N(C)C)C(=O)N([C@H](C)CO)C[C@@H]2C)cc1	0	?	0	0	?	0
COC(=O)c1c(NC(=O)COc2ncnc3ccccc23)sc(C)c1C	0	?	0	0	26µM	0
COCCCNC(=O)C1=CCN(S(=O)(=O)c2ccc(OC)cc2)CC1	0	0	0	0	0	0
COc1ccc(NS(=O)(=O)c2ccc(C(=O)N3CCN(c4ccc(F)cc4)CC3)cc2)cc1	0	10µM	0	?	4.6µM	0
COC(=O)c1ccc2c(=O)n(CCCCCC(=O)N3CCN(c4ccc(F)cc4)CC3)c(=O)[nH]c2c1	0	16µM	0	0	12µM	0
COc1ccccc1NC(=O)C1CCCN(c2nnc(C)c3c(C)n(-c4ccccc4)nc23)C1 (configuration not stated)	0	16µM	0	0	8.2µM	-
COc1ccc(N2CCN(CC(O)COc3ccc(C(C)(C)C)cc3)CC2)cc1 (configuration not stated)	-	?	0	0	?	-
COc1ccc(C(C)(C)C)cc1NC(=O)COC(=O)CN1C(=O)NC2(CCCCC2C)C1=O (configuration not stated)	0	0	0	0	0	0
Cn1c(SCc2ccc(F)cc2)nc2ccc(C(=O)NCc3ccccc3)cc21	0	0	0	?	0	-
O=S(=O)(c1ccccc1)c1nnn2c1nc(NC1CCN(Cc3ccccc3)CC1)c1ccccc12	0	5.8µM	0	0	8.2µM	?
O=c1cc(Cl)c(-c2ccccc2)nn1Cc1ccc(Cl)cc1	-	0	0	0	?	0
Nc1[nH]c(C(=O)c2ccccc2)c(-c2ccccc2Br)c1C(=O)NCCc1c[nH]c2ccccc12	-	16µM	-	-	21µM	?
O=C(OCC1CCC=CO1)C1CCC=CO1 (configuration not stated)	-	0	0	0	0	0
O=C(NCc1ccco1)c1cccc2c1C(=O)c1ccc(N3CCC(Cc4ccccc4)CC3)cc1S2(=O)=O	0	13µM	0	0	13µM	0
NC(=O)C[C@@H](N)C(=O)O	0	0	-	-	?	-
Cc1ccc(S(=O)(=O)N2CCOCC2)cc1C(=O)OCC(=O)NCc1ccccc1	-	0	0	0	?	0
Cc1cccc(C)c1NC(=O)C1C(c2ccc3c(c2)OCO3)=Nc2ccccc2N1C(=O)c1ccccc1 (configuration not stated)	-	5.17µM	-	-	1.46µM	0
CCOc1ccc(Cl)cc1-c1cc(C(=O)Nc2ccc(Br)cc2)[nH]n1	-	23µM	0	?	18µM	0
CCOc1ccc(C(=S)N2CCCC2)cc1OC	0	0	0	0	0	0
CCc1ccc(NS(=O)(=O)c2c(-c3ccccc3)csc2C(=O)OC)cc1	0	?	0	?	23µM	-
COC(=O)[C@]12CCCCC=C1N(Cc1cccc3ccccc13)C(=O)[C@H](CC(=O)N1CCCCC1)C2	-	?	-	-	23µM	0

Screening results (PubChem BioAssay)
